This is part of a sample that, as a whole, favours compounds with a hit. Of some 79,000 tested, about 15% had one in any assay. A number with no mark means an inactive call. Activity calls are given as the source filed them. No stated cut-off is given here; in the data, active means growth inhibition above about 70%; inactive means the rest.
What was measured:
[1] = NCI Yeast Anticancer Drug Screen. Data for the rad52 strain (AID 147);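 further: 0% = growth of vehicle-treated control cultures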; conditions: S. cerevisiae rad52 mutant growth inhibition, hits give high values
Summary of the method: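 Screen used a yeast mutant impaired in DNA repair. After compound exposure, growth was measured. Values reflect inhibition compared with vehicle-treated cells.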

[2] = NCI Yeast Anticancer Drug Screen. Data for the wt1 strain (AID 149);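 further: 0% = growth of vehicle-treated wt1 cultures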; conditions: S. cerevisiae wt1 strain (SPY 50644) growth inhibition, hits give high values
Summary of the method: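 Vehicle-normalised growth inhibition; strain wt1; compound exposure.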

[3] = NCI Yeast Anticancer Drug Screen. Data for the rad50EPP+ strain (AID 151);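 further: 0% = growth of vehicle-treated control cultures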; conditions: S. cerevisiae rad50 mutant strain, hits give high values
Summary of the method: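 Exposing the rad50EPP+ strain to each compound, growth was compared with vehicle-only cultures to give inhibition.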

[4] = NCI Yeast Anticancer Drug Screen. Data for the mgt1 strain (AID 153); conditions: S. cerevisiae mgt1 mutant growth inhibition, hits give high values
Summary of the method: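 Genetically defined yeast (mgt1) treated with compound; inhibition of growth expressed against vehicle-treated controls.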

[5] = NCI Yeast Anticancer Drug Screen. Data for the rad50 strain (AID 155);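 further: 0% = growth of vehicle-only cultures of the same strain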; conditions: S. cerevisiae rad50 strain growth inhibition, hits give high values
Summary of the method: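 A DNA repair-deficient yeast mutant serves as the test organism; compound-induced growth inhibition is calculated against vehicle-treated cells.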

[6] = NCI Yeast Anticancer Drug Screen. Data for the mec2-1 strain (AID 157); conditions: S. cerevisiae mec2-1 strain, hits give high values
Summary of the method: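 Readout is yeast growth inhibition, normalised to vehicle-treated controls, in the mec2-1 strain exposed to compound.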

[7] = NCI Yeast Anticancer Drug Screen. Data for the rad14 strain (AID 159);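 further: 0% = growth of vehicle-treated control cultures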; conditions: S. cerevisiae rad14 strain growth inhibition, hits give high values
Summary of the method: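 Vehicle-treated cultures served as the baseline for growth inhibition of a DNA repair-mutant yeast strain exposed to each compound.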

[8] = NCI Yeast Anticancer Drug Screen. Data for the sgs1 mgt1 strain (AID 161);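 further: 0% = growth of cultures given vehicle only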; conditions: S. cerevisiae sgs1 mgt1 strain, hits give high values
Summary of the method: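 Compounds are added to genetically altered yeast, and growth is compared with cultures given vehicle alone to give percent inhibition.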

[9] = NCI Yeast Anticancer Drug Screen. Data for the CLN2oe strain (AID 163);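 further: 0% = growth of vehicle-only control cultures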; conditions: S. cerevisiae CLN2oe strain, hits give high values
Summary of the method: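 Values reflect how much compound exposure reduced yeast growth, referenced to vehicle-exposed cells. Assay organism is a strain with a defined genetic change affecting cell-cycle control.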

[10] = NCI Yeast Anticancer Drug Screen. Data for the cln2 rad14 strain (AID 165);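 further: 0% = growth equal to vehicle treated cultures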; conditions: S. cerevisiae cln2 rad14 strain, hits give high values
Summary of the method: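 Relative to vehicle controls, growth inhibition of compound-treated cln2 rad14 yeast was recorded.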

[11] = NCI Yeast Anticancer Drug Screen. Data for the bub3 strain (AID 167); conditions: S. cerevisiae bub3 mutant strain, hits give high values
Summary of the method: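 Inhibition values come from growth of compound-treated mutant yeast normalised to vehicle-treated controls.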

[12] = NCI Yeast Anticancer Drug Screen. Data for the wt2 strain (AID 169);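 further: 0% = growth of vehicle-treated yeast cultures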; conditions: S. cerevisiae wt2 strain growth inhibition, hits give high values
Summary of the method: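 Values express reduction in yeast growth under compound treatment, referenced to vehicle-treated cells.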

[13] = NCI Yeast Anticancer Drug Screen. Data for the mlh1 strain (AID 171);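 further: 0% = growth of vehicle-treated control cultures of the same strain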; conditions: S. cerevisiae mlh1 strain growth inhibition, hits give high values
Summary of the method: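 Steps: expose the defined-mutant yeast strain to compound; expose a parallel culture to vehicle; measure growth; express compound effect as inhibition relative to the vehicle culture.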

[14] = NCI Yeast Anticancer Drug Screen. Data for the sgs1 strain (AID 173);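 further: 0% = growth of vehicle-only control cultures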; conditions: S. cerevisiae sgs1 mutant, hits give high values
Summary of the method: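 Treat defined-mutant yeast with compound; measure growth; calculate inhibition relative to vehicle-treated cells.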

[15] = NCI Yeast Anticancer Drug Screen. Data for the mlh1 rad18 strain (AID 175); conditions: S. cerevisiae mlh1 rad18 strain growth inhibition, hits give high values
Summary of the method: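 Test agents were incubated with a yeast strain of defined genotype (DNA damage repair defect). Inhibition of growth was derived by comparison with vehicle-exposed cultures.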

[16] = NCI Yeast Anticancer Drug Screen. Data for the rad18 strain (AID 177); conditions: S. cerevisiae rad18 mutant growth inhibition, hits give high values
Summary of the method: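 A genetically defined yeast mutant impaired in DNA damage repair was treated with test compounds, then its growth was measured against cultures receiving vehicle alone.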

[17] = at 5.0 µM (retest, dose inferred, filed as 0.5)
[18] = at 50.0 µM (retest, dose inferred, filed as 5.0)

Structure (SMILES): CCOC(=O)CC1(C)/C(=N\Nc2ccc([N+](=O)[O-])cc2[N+](=O)[O-])CCC2C1CCC1(C)C(C(C)CCCC(C)C)CCC21 (stereo unspecified)
- growth inhibition ([1]; at 1.2 µM): 0%
- growth inhibition ([1]; at 3.7 µM): 0%
- growth inhibition ([1]; at 11.0 µM): 0%
- growth inhibition ([1]; at 33.0 µM): 1%
- growth inhibition ([1]; at 100.0 µM): -2%
- growth inhibition ([2]; at 1.2 µM): 0%
- growth inhibition ([2]; at 3.7 µM): -1%
- growth inhibition ([2]; at 11.0 µM): -1%
- growth inhibition ([2]; at 33.0 µM): -1%
- growth inhibition ([2]; at 100.0 µM): -3%
- growth inhibition ([3]; at 1.2 µM): -2%
- growth inhibition ([3]; at 3.7 µM): -1%
- growth inhibition ([3]; at 11.0 µM): -2%
- growth inhibition ([3]; at 33.0 µM): -2%
- growth inhibition ([3]; at 100.0 µM): 1%
- growth inhibition ([4]; at 1.2 µM): -1%
- growth inhibition ([4]; at 3.7 µM): -3%
- growth inhibition ([4]; at 11.0 µM): -2%
- growth inhibition ([4]; at 33.0 µM): -1%
- growth inhibition ([4]; at 100.0 µM): -5%
- growth inhibition ([5]; at 1.2 µM): 1%
- growth inhibition ([5]; at 3.7 µM): 2%
- growth inhibition [5, 17]: 92% (active)
- growth inhibition ([5]; at 11.0 µM): 3%
- growth inhibition ([5]; at 33.0 µM): 0%
- growth inhibition [5, 18]: 90% (active)
- growth inhibition ([5]; at 50.0 µM): -50.5%
- growth inhibition ([5]; at 100.0 µM): -1%
- growth inhibition ([6]; at 1.2 µM): -4%
- growth inhibition ([6]; at 3.7 µM): -4%
- growth inhibition [6, 17]: 10%
- growth inhibition ([6]; at 11.0 µM): -5%
- growth inhibition ([6]; at 33.0 µM): -1%
- growth inhibition [6, 18]: 10%
- growth inhibition ([6]; at 50.0 µM): -6.8%
- growth inhibition ([6]; at 100.0 µM): -5%
- growth inhibition ([7]; at 1.2 µM): 0%
- growth inhibition ([7]; at 3.7 µM): -2%
- growth inhibition ([7]; at 11.0 µM): -4%
- growth inhibition ([7]; at 33.0 µM): -3%
- growth inhibition ([7]; at 100.0 µM): -3%
- growth inhibition [8, 17]: 6%
- growth inhibition [8, 18]: 4%
- growth inhibition ([8]; at 50.0 µM): -26.4%
- growth inhibition ([9]; at 1.2 µM): -2%
- growth inhibition ([9]; at 3.7 µM): -4%
- growth inhibition ([9]; at 11.0 µM): 6%
- growth inhibition ([9]; at 33.0 µM): -2%
- growth inhibition ([9]; at 100.0 µM): -5%
- growth inhibition [10, 17]: 7%
- growth inhibition [10, 18]: -3%
- growth inhibition ([10]; at 50.0 µM): -21.4%
- growth inhibition ([11]; at 1.2 µM): -1%
- growth inhibition ([11]; at 3.7 µM): -3%
- growth inhibition [11, 17]: -10%
- growth inhibition ([11]; at 11.0 µM): -5%
- growth inhibition ([11]; at 33.0 µM): -3%
- growth inhibition [11, 18]: -11%
- growth inhibition ([11]; at 50.0 µM): -1.1%
- growth inhibition ([11]; at 100.0 µM): -5%
- growth inhibition ([12]; at 1.2 µM): 0%
- growth inhibition ([12]; at 3.7 µM): 1%
- growth inhibition ([12]; at 11.0 µM): 0%
- growth inhibition ([12]; at 33.0 µM): -1%
- growth inhibition ([12]; at 100.0 µM): -1%
- growth inhibition ([13]; at 1.2 µM): -1%
- growth inhibition ([13]; at 3.7 µM): -3%
- growth inhibition ([13]; at 11.0 µM): -2%
- growth inhibition ([13]; at 33.0 µM): -3%
- growth inhibition ([13]; at 100.0 µM): -3%
- growth inhibition ([14]; at 1.2 µM): -1%
- growth inhibition ([14]; at 3.7 µM): -3%
- growth inhibition ([14]; at 11.0 µM): -2%
- growth inhibition ([14]; at 33.0 µM): -1%
- growth inhibition ([14]; at 100.0 µM): -2%
- growth inhibition [15, 17]: 4%
- growth inhibition [15, 18]: 2%
- growth inhibition ([15]; at 50.0 µM): 0.05%
- growth inhibition ([16]; at 1.2 µM): -2%
- growth inhibition ([16]; at 3.7 µM): -5%
- growth inhibition ([16]; at 11.0 µM): -3%
- growth inhibition ([16]; at 33.0 µM): -5%
- growth inhibition ([16]; at 100.0 µM): -4%

Structure (SMILES): COc1c2c(c3c(c1CCC(=O)O)OC(C)(C)C=C3)OC(C)(C)C=C2
- growth inhibition ([1]; at 1.2 µM): -3%
- growth inhibition ([1]; at 3.7 µM): 1%
- growth inhibition ([1]; at 11.0 µM): 10%
- growth inhibition ([1]; at 33.0 µM): 62%
- growth inhibition ([1]; at 100.0 µM): 98% (active)
- growth inhibition ([2]; at 1.2 µM): 0%
- growth inhibition ([2]; at 3.7 µM): 2%
- growth inhibition ([2]; at 11.0 µM): 13%
- growth inhibition ([2]; at 33.0 µM): 49%
- growth inhibition ([2]; at 100.0 µM): 97% (active)
- growth inhibition ([3]; at 1.2 µM): -3%
- growth inhibition ([3]; at 3.7 µM): 1%
- growth inhibition ([3]; at 11.0 µM): 5%
- growth inhibition ([3]; at 33.0 µM): 15%
- growth inhibition ([3]; at 100.0 µM): 35%
- growth inhibition ([4]; at 1.2 µM): -1%
- growth inhibition ([4]; at 3.7 µM): 0%
- growth inhibition ([4]; at 11.0 µM): 15%
- growth inhibition ([4]; at 33.0 µM): 61%
- growth inhibition ([4]; at 100.0 µM): 99% (active)
- growth inhibition ([5]; at 1.2 µM): -1%
- growth inhibition ([5]; at 3.7 µM): -3%
- growth inhibition [5, 17]: 15%
- growth inhibition ([5]; at 11.0 µM): 19%
- growth inhibition ([5]; at 33.0 µM): 54%
- growth inhibition [5, 18]: 45%
- growth inhibition ([5]; at 50.0 µM): 58.2%
- growth inhibition ([5]; at 100.0 µM): 98% (active)
- growth inhibition ([6]; at 1.2 µM): -2%
- growth inhibition ([6]; at 3.7 µM): 2%
- growth inhibition [6, 17]: -1%
- growth inhibition ([6]; at 11.0 µM): 20%
- growth inhibition ([6]; at 33.0 µM): 59%
- growth inhibition [6, 18]: 49%
- growth inhibition ([6]; at 50.0 µM): 65.8%
- growth inhibition ([6]; at 100.0 µM): 98% (active)
- growth inhibition ([7]; at 1.2 µM): 0%
- growth inhibition ([7]; at 3.7 µM): 2%
- growth inhibition ([7]; at 11.0 µM): 11%
- growth inhibition ([7]; at 33.0 µM): 53%
- growth inhibition ([7]; at 100.0 µM): 98% (active)
- growth inhibition [8, 17]: -3%
- growth inhibition [8, 18]: 32%
- growth inhibition ([8]; at 50.0 µM): 69.8%
- growth inhibition ([9]; at 1.2 µM): -1%
- growth inhibition ([9]; at 3.7 µM): -1%
- growth inhibition ([9]; at 11.0 µM): 27%
- growth inhibition ([9]; at 33.0 µM): 80% (active)
- growth inhibition ([9]; at 100.0 µM): 99% (active)
- growth inhibition [10, 17]: 43%
- growth inhibition [10, 18]: 82% (active)
- growth inhibition ([10]; at 50.0 µM): 91.2% (active)
- growth inhibition ([11]; at 1.2 µM): -7%
- growth inhibition ([11]; at 3.7 µM): -1%
- growth inhibition [11, 17]: -13%
- growth inhibition ([11]; at 11.0 µM): 6%
- growth inhibition ([11]; at 33.0 µM): 58%
- growth inhibition [11, 18]: 20%
- growth inhibition ([11]; at 50.0 µM): 71.9% (active)
- growth inhibition ([11]; at 100.0 µM): 97% (active)
- growth inhibition ([12]; at 1.2 µM): -1%
- growth inhibition ([12]; at 3.7 µM): 2%
- growth inhibition ([12]; at 11.0 µM): 17%
- growth inhibition ([12]; at 33.0 µM): 56%
- growth inhibition ([12]; at 100.0 µM): 98% (active)
- growth inhibition ([13]; at 1.2 µM): 2%
- growth inhibition ([13]; at 3.7 µM): 3%
- growth inhibition ([13]; at 11.0 µM): 20%
- growth inhibition ([13]; at 33.0 µM): 39%
- growth inhibition ([13]; at 100.0 µM): 99% (active)
- growth inhibition [15, 17]: 3%
- growth inhibition [15, 18]: 43%
- growth inhibition ([15]; at 50.0 µM): 76.4% (active)
- growth inhibition ([16]; at 1.2 µM): 3%
- growth inhibition ([16]; at 3.7 µM): 8%
- growth inhibition ([16]; at 11.0 µM): 22%
- growth inhibition ([16]; at 33.0 µM): 51%
- growth inhibition ([16]; at 100.0 µM): 97% (active)

Source: PubChem BioAssay (NCI)
